PubChem BioAssay (NCI)
About 83,000 compounds went through this panel and 20% of them were active in at least one assay; those are over-represented in the sample as a whole.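 Negative percent growth values reflect cell death: -40 means 40% of the cells present at the start died, and -100 means all died.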 Unmarked numbers belong to inactive results. Active and inactive are the calls of the source. How the source made its calls: active means growth percent below 10; inactive means the rest.

What was measured:
Test in all cases: NCI-60 one-dose screen, 48 h (100 = growth as untreated, 0 = no growth, -100 = all killed)
Conditions in all cases: 10 µM unless noted
NCI-H23 lung = tested on: NCI-H23 lung
NCI-H226 lung = tested on: NCI-H226 lung
NCI-H322M lung = tested on: NCI-H322M lung
HOP-62 NSCLC = tested on: HOP-62 NSCLC
NCI-H460 lung = tested on: NCI-H460 lung
HOP-92 NSCLC = tested on: HOP-92 NSCLC
NCI-H522 lung = tested on: NCI-H522 lung
A549/ATCC NSCLC = tested on: A549/ATCC NSCLC
786-0 renal = tested on: 786-0 renal
COLO 205 colon = tested on: COLO 205 colon
DU-145 prostate = tested on: DU-145 prostate
K-562 leukemia = tested on: K-562 leukemia
MALME-3M melanoma = tested on: MALME-3M melanoma
MDA-MB-231 breast = tested on: MDA-MB-231 breast
RXF 393 renal = tested on: RXF 393 renal
SF-268 CNS = tested on: SF-268 CNS
SF-295 CNS = tested on: SF-295 CNS
SF-539 CNS = tested on: SF-539 CNS
UACC-257 melanoma = tested on: UACC-257 melanoma
M14 melanoma = tested on: M14 melanoma

Row | SMILES | growth (NCI-H23 lung) | growth (NCI-H226 lung) | growth (NCI-H322M lung) | growth (HOP-62 NSCLC) | growth (NCI-H460 lung) | growth (HOP-92 NSCLC) | growth (NCI-H522 lung) | growth (A549/ATCC NSCLC) | growth (786-0 renal) | growth (COLO 205 colon) | growth (DU-145 prostate) | growth (K-562 leukemia) | growth (MALME-3M melanoma) | growth (MDA-MB-231 breast) | growth (RXF 393 renal) | growth (SF-268 CNS) | growth (SF-295 CNS) | growth (SF-539 CNS) | growth (UACC-257 melanoma) | growth (M14 melanoma)
1 | CN(C)C(=O)c1cc(-c2ccc3ncnc(N4CCc5cc(F)c(Cl)cc54)c3c2)cnc1N | -18.1% (active) | -25.4% (active) | -64.2% (active) | -32.6% (active) | 3.44% (active) | -45.7% (active) | -13.4% (active) | -66.9% (active) | -82.2% (active) | -76.5% (active) | 23% | -21.7% (active) | -57.7% (active) | -49.2% (active) | -73.7% (active) | 24.2% | -73.1% (active) | -73.2% (active) | 4.11% (active) | -36.7% (active)
2 | N#CC1=C(c2ccco2)Nc2c(c(-c3ccccc3)nn2-c2ccccc2)C12C(=O)Nc1ccc(Cl)cc12 (stereo not given) | 45.6% | -9.04% (active) | 50.7% | -47.9% (active) | 0.156% (active) | -0.851% (active) | 0.0636% (active) | -37.1% (active) | -14.5% (active) | 79.6% | 42.3% | 9.86% (active) | 22.3% | -4.25% (active) | 57.9% | 11% | 6.91% (active) | -30.3% (active) | 56.4% | 22.4%
3 | FC(F)(F)c1cc2c(Cl)ncnc2n1CCC1CCOCC1 | -14.4% (active) | 39% | -72.6% (active) | 6.11% (active) | -68.8% (active) | 71.5% | -80% (active) | 97.6% | 87.7% | 71.5% | -99.6% (active) | -26.3% (active) | 79.2% | 0.4% (active) | 57.8% | -71.1% (active) | 70.8% | 70.8% | 37.6% | -83.5% (active)
4 | COc1ccc(-c2cc(-c3cc(OC)c(OC)c(OC)c3)[nH]c(=O)c2C#N)cc1 | 86% | 23.4% | 5.73% (active) | 12.9% | 52.4% | -33.5% (active) | 50.6% | 59.3% | -65.4% (active) | 130% | 93% | 79.1% | 29.7% | 1.65% (active) | 14.6% | 54.3% | 59.1% | -18.3% (active) | 96.4% | 96.7%
5 | Cc1nc(N)ncc1-c1ccc2ncnc(N3CCc4cc(F)c(Cl)cc43)c2c1 | 84.3% | 73.7% | 28.7% | 72.8% | 76.7% | 13.6% | 68.2% | 56.2% | 39.1% | 81.5% | 47.3% | 61.7% | 91.9% | 35.3% | 14.6% | 45.9% | 84.9% | 67% | 105% | 102%
6 | Cc1nc2sccn2c1-c1nnc(SCC(C)C)o1 | 85.9% | 62% | 82.1% | 95.2% | 97% | 64.4% | 71.5% | 91.3% | 82.3% | 106% | 99.1% | 52.7% | 97.8% | 87.1% | 104% | 88.5% | 86.1% | 93.3% | 98.7% | 99.9%
7 | COc1cc(CNC(=O)C[C@H](C)CCC=C(C)C)ccc1OCc1cn(-c2cccc(C(F)(F)F)c2)nn1 | 79.4% | 72.3% | 90.1% | 88.8% | 14.6% | 86.1% | 83.1% | 42.6% | 93% | 74.2% | 101% | 59% | 80.8% | 87.2% | 88.3% | 83.9% | 72.9% | 16.3% | 104% | 92.1%
8 | C#CCCCNCCNc1ccnc2cc(Cl)ccc12 | 72.7% | 70.7% | 92% | 79.1% | 83.2% | 53.4% | 41.1% | 84.3% | 58.8% | 10.7% | 74.5% | 19.9% | 88.8% | 66.3% | 36.2% | 87.7% | 48.2% | -13.9% (active) | 0.503% (active) | 61.3%
9 | CCCCCCCCc1ccc(C(=O)Nc2ccc(C)cc2C(=O)O)cc1 | 85.2% | 84.3% | 91.1% | 96.3% | 88.4% | 10.4% | 73.2% | 66.8% | 89.6% | 119% | 95% | 59.4% | 92.2% | 96.9% | 110% | 96% | 51.1% | 100% | 95.8% | 104%
10 | Nc1nnc(-c2cncc(Br)c2)c(-c2c[nH]c3ccc(Br)cc23)n1 | 70.7% | 76.5% | 78.2% | 72.7% | 39.6% | 83.3% | 17.9% | 49.2% | 55.5% | 51.3% | 85.9% | 19.1% | 74.1% | 48.7% | 55.6% | 77.1% | 74.5% | 52.3% | 73.9% | 44.5%
11 | CN(C)c1nc(NCCNS(=O)(=O)c2ccc(C(=O)/C=C/c3ccccc3)cc2)nc(N2CCOCC2)n1 | 93.2% | 82.6% | 96.9% | 108% | 101% | 94.9% | 67.5% | 78.8% | 66.4% | 105% | 89.6% | -15.4% (active) | 99.2% | 7.26% (active) | 79% | 74.6% | 75.6% | 77.1% | 78.8% | 84.4%
12 | COc1ccc(C(=O)/C=C/c2ccc3c(c2)OCCO3)cc1S(N)(=O)=O | 73% | 116% | 84.6% | 29.7% | 68.3% | 94.5% | 43.8% | 47.6% | 76.5% | 91.9% | 44.7% | 16.7% | 88.3% | 86.5% | 88.5% | 111% | 79.5% | 44.9% | 77.9% | 89.7%
13 | O=C(CSc1nnc(-c2ccc(-c3nc4ccc(Cl)cc4[nH]3)cc2)o1)Nc1ccc(Cl)cc1 | -11.9% (active) | -38.2% (active) | 32.9% | -13.6% (active) | -75.8% (active) | 14.7% | -1.21% (active) | -36.2% (active) | -39.5% (active) | 45.3% | 6.16% (active) | 11.2% | -23.8% (active) | -51.5% (active) | -49% (active) | 8.68% (active) | 27.6% | -95.3% (active) | 3.38% (active) | 1.01% (active)
14 | N#Cc1c(-c2ccc(F)cc2)nc(SCc2ccccc2)nc1N1CCNCC1 | -90.5% (active) | -58.8% (active) | -53.7% (active) | -78.8% (active) | -85.5% (active) | -92.2% (active) | -81.6% (active) | -90.9% (active) | -94% (active) | -66% (active) | -79.8% (active) | -22% (active) | -97.3% (active) | -98.5% (active) | -94.8% (active) | -31.2% (active) | -83% (active) | -99.4% (active) | -93.2% (active) | -90.2% (active)
15 | C=CCSc1nnc(-c2c(C)nc3sccn23)o1 | 88.7% | 76.1% | 84.9% | 106% | 95.8% | 72.4% | 89% | 92.7% | 89.8% | 107% | 110% | 98.3% | 109% | 92.6% | 99.9% | 110% | 89.2% | 90.4% | 86.9% | 92.5%
